# Measured values reported in PubChem BioAssay.
# Active and inactive are the calls of the source.
# Tests used:
# [1] = small molecules captured by biotinylated probe aFSTL3 – biochemical, small-molecule microarray, fluorescence 635/667, stem cell growth factor project, primary screen (AID 1064); conditions: higher = more signal;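 also: measures binding of the biotinylated anti-FSTL3 antibody to printed compounds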
# [2] = binders from COS7 lysate, DM2A8 probe, primary screen, torsin A project, cell lysate, small-molecule microarray, fluorescence 635/667 (AID 1065); conditions: higher = more signal, COS7 lysate expressing mutant human TOR1A
# [3] = small molecules captured by biotinylated probe aFGF2 – biochemical, small-molecule microarray, fluorescence 635/667, stem cell growth factor project, primary screen (AID 1067); conditions: higher = more signal;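 also: measures binding of biotinylated aFGF2 protein to printed compounds on slides; z-score merges feature fluorescence and signal-to-noise across triplicate slides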
# [4] = small molecules captured by biotinylated probe aFGF10 – biochemical, small-molecule microarray, fluorescence 635/667, stem cell growth factor project, primary screen (AID 1071); conditions: higher = more signal;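 also: score merges 667 nm spot intensity and signal to noise from triplicate slides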
# [5] = biological target: Neurogenic locus notch homolog protein 2 (Homo sapiens) (UniProt Q04721); assay: small molecules binding Notch2 protein – biochemical, small-molecule microarray, 635 nm fluorescence, stem cell growth factors, primary screen (AID 1073); conditions: higher = more signal
# Sequence of Neurogenic locus notch homolog protein 2 (Homo sapiens) (Q04721 whole entry, looked up, canonical isoform): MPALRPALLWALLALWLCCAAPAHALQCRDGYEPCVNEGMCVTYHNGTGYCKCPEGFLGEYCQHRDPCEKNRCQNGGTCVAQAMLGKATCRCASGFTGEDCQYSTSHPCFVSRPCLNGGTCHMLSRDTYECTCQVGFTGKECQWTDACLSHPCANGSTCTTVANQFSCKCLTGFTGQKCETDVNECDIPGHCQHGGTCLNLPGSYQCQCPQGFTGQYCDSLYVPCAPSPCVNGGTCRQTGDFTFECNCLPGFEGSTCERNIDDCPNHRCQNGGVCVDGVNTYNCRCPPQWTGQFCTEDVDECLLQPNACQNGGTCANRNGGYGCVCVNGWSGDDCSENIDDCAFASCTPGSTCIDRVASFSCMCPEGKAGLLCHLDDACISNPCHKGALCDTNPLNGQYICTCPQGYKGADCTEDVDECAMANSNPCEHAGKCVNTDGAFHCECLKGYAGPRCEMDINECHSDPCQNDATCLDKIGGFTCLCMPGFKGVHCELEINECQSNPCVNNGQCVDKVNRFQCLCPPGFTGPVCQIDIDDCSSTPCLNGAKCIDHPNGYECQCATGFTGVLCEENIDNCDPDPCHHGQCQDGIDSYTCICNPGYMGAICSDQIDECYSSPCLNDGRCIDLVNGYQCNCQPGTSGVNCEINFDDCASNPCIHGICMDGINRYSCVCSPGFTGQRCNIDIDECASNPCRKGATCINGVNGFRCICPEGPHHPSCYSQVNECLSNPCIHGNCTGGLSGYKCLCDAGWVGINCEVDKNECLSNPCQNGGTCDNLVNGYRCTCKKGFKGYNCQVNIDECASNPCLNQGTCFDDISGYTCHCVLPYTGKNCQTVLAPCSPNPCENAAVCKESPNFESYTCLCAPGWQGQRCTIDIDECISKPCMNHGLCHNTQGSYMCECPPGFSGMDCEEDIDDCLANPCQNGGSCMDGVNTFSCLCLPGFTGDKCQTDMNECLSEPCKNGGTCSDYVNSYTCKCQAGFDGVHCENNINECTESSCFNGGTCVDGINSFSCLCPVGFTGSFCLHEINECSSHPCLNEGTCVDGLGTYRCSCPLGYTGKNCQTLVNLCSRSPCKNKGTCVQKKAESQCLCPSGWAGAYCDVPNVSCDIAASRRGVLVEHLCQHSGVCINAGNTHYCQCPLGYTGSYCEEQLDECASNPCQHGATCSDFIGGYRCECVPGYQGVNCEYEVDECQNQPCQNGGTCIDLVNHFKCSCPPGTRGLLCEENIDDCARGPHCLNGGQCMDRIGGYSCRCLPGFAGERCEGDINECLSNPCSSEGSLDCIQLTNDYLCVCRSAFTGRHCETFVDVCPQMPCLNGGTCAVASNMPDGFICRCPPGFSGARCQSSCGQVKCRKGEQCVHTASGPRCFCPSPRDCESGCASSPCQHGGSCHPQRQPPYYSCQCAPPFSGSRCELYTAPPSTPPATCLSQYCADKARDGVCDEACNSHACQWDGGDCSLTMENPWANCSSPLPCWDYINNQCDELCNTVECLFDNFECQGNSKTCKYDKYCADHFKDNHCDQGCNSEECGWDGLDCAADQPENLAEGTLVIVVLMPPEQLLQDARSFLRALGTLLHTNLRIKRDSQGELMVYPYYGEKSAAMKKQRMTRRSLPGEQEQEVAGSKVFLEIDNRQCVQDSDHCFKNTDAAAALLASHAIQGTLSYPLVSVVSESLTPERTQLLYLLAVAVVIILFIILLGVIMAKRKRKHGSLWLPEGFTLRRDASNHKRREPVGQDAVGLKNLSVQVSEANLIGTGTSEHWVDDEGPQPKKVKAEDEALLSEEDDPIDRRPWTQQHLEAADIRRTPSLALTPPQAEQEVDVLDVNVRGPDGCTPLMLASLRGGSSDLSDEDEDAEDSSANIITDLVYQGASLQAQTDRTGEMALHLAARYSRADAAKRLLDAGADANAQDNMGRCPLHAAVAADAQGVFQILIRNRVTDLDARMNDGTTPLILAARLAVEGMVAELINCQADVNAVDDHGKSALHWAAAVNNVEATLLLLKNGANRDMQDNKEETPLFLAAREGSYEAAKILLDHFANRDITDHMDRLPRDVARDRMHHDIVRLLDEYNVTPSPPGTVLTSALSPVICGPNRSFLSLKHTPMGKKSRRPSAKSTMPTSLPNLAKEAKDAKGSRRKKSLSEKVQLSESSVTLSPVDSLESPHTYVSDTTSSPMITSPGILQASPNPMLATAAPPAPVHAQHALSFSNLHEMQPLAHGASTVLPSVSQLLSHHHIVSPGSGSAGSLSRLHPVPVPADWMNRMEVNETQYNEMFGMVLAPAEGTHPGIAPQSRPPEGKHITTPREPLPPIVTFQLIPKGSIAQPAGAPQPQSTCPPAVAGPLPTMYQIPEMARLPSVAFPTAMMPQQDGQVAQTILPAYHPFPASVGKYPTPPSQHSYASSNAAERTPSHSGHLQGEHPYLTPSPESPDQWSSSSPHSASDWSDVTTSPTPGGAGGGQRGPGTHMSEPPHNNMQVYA
# [6] = biological target: Pro-neuregulin-1, membrane-bound isoform (Homo sapiens) (UniProt Q02297); assay: small molecules binding neuregulin-1 protein – biochemical, small-molecule microarray, fluorescence 635/667, psychiatric disease protein project, primary screen (AID 1075); conditions: NRG1 binding, 635 nm fluorescence, higher = more signal;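 also: score combines 667 nm spot fluorescence with signal to noise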
# Sequence of Pro-neuregulin-1, membrane-bound isoform (Homo sapiens) (Q02297 whole entry, looked up, the tested form may be a part, canonical isoform): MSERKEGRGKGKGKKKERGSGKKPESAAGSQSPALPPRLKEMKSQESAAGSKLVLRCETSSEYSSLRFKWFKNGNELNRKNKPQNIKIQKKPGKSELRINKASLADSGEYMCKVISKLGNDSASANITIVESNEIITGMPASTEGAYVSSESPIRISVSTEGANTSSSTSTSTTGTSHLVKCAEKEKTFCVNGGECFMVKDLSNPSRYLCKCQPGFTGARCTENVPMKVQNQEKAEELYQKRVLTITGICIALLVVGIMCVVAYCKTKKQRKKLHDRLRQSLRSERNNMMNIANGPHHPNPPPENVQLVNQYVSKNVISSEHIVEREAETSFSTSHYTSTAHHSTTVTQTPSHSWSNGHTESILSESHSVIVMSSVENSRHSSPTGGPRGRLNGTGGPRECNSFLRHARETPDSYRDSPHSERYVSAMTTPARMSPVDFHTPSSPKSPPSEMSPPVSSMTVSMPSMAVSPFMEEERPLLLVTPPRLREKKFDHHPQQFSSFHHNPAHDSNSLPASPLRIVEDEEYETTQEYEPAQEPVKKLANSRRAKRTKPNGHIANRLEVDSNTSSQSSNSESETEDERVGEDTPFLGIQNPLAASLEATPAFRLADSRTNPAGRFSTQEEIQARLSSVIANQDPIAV
# [7] = system: Neuregulin-1 EGF-like domain; assay: small molecules binding NRG1 EGF domain – biochemical, small-molecule microarray, 635 nm fluorescence, primary screen (AID 1081); conditions: higher = more signal;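 also: binding of the protein to compounds printed on small-molecule microarray slides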
# [8] = FRG1 expression reporter modulators in myotubes – cell-based, C2C12 myotubes, firefly/Renilla luciferase, luminescence, FRG1 inhibition for FSHD, primary screen (AID 1084); conditions: FRG1 promoter luciferase, higher = more signal, called active from +8 up or from −8 down
# [9] = small molecules captured by biotinylated probe aFST – biochemical, small-molecule microarray, fluorescence 635/667, stem cell growth factor project, primary screen (AID 1086); conditions: higher = more signal;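 also: score merges 667 nm fluorescence with signal-to-noise of each printed compound spot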
# [10] = binders of probe aHhip on microarray, primary screen, stem cell growth factor project, biochemical, small-molecule microarray, fluorescence 635/667 (AID 1087); conditions: higher = more signal;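 also: score merges spot fluorescence at 667nm with spot signal to noise ratio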
# [11] = system: PRMT1 (protein arginine N-methyltransferase 1); assay: small molecules binding arginine methyltransferase PRMT1 – biochemical, small-molecule microarray, 635 nm fluorescence, primary screen (AID 1088); conditions: higher = more signal;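 also: binding of Prmt1 protein to compounds spotted on small-molecule microarray slides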
# [12] = growth effects on S. cerevisiae YJM789 – YJM789 clinical isolate, OD600, 24 h, basal, primary screen (AID 1089); conditions: higher = more signal, called active from +8 up or from −8 down;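 also: growth of clinical yeast isolate S. cerevisiae YJM 789 seeded 1000 cells per well; test concentration not given here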
# [13] = S. pombe growth modifiers, basal conditions – strain 972, OD600, 24 h, no modulator, primary screen (AID 1090);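 also: basal condition with compound alone and no growth modifier present; test concentration not given here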; conditions: S. pombe 972 growth, higher = more signal, called active from +8 up or from −8 down
# [14] = budding yeast growth modifiers under rapamycin – strain BY4716, OD600, 96 h, primary screen (AID 1091); also: test concentration not given here; conditions: S. cerevisiae BY4716 + rapamycin, higher = more signal, called active from +8 up or from −8 down
# [15] = biological target: Torsin-1A-interacting protein 2 (Homo sapiens) (UniProt Q8NFQ8); assay: small molecules binding lysate-expressed LULL1 – cell lysate, human LULL1 lysate, 635/667 nm fluorescence, primary screen (AID 1092); conditions: small-molecule microarray, hLULL1 lysate binding, 635 nm fluorescence; higher = more signal;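 also: probe is lysate of COS7 cells overexpressing human LULL1; score merges per-feature 667 nm fluorescence with signal-to-noise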
# Sequence of Torsin-1A-interacting protein 2 (Homo sapiens) (Q8NFQ8 whole entry, looked up): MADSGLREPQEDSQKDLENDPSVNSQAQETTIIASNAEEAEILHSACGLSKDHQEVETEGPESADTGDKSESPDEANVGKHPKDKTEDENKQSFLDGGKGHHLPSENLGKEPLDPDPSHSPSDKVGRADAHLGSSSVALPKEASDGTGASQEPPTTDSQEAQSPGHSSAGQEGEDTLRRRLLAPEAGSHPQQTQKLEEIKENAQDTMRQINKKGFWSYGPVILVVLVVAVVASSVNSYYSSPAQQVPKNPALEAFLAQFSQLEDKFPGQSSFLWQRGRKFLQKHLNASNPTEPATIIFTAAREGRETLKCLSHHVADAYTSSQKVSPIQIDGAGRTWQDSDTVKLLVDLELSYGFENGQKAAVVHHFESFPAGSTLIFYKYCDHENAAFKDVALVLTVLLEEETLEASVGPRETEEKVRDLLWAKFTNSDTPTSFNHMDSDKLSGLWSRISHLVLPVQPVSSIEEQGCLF
# [16] = optical density change of DRC41 E. coli – strain DRC41, OD650, 24 h, E. coli filamentation project, primary screen (AID 1093);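 also: MC1000 strain lacking acrAB efflux and sulA so SOS filamentation is blocked; test concentration not given here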; conditions: E. coli DRC41 growth, higher = more signal, called active from +8 up or from −8 down
# [17] = probe aLefty2 binding to arrayed compounds – biochemical, biotinylated probe, 635/667 nm fluorescence, primary screen (AID 1094); conditions: small-molecule microarray, higher = more signal;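 also: score merges spot fluorescence near 667 nm with spot signal-to-noise ratio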
# [18] = system: Noggin (protein binding on small-molecule microarray); assay: small molecules binding Noggin protein – biochemical, 635/667 nm fluorescence, primary screen (AID 1095); conditions: 635 nm fluorescence, higher = more signal;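 also: score merges 667 nm feature fluorescence with signal to noise over triplicate slides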
# [19] = biological target: Neurogenic locus notch homolog protein 3 (Homo sapiens) (UniProt Q9UM47); assay: small molecules binding NOTCH3 protein – biochemical, 635/667 nm fluorescence, primary screen (AID 1096); conditions: small-molecule microarray, 635 nm fluorescence, higher = more signal
# [20] = probe aEGFR binding to arrayed compounds – biochemical, biotinylated probe, 635/667 nm fluorescence, primary screen (AID 1097); conditions: small-molecule microarray, higher = more signal;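 also: probe is a biotinylated anti-EGFR antibody binding compounds printed on slides; score combines fluorescence near 667 nm and signal to noise of each spot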
SMILES,composite z-score [1],composite z-score [2],composite z-score [3],composite z-score [4],composite z-score [5],composite z-score [6],composite z-score [7],z-score [8],composite z-score [9],composite z-score [10],composite z-score [11],z-score [12],z-score [13],z-score [14],composite z-score [15],z-score [16],composite z-score [17],composite z-score [18],composite z-score [19],composite z-score [20]
C=CCC(OC(C)=O)[C@@H]1[C@@H](N(Cc2cc3ccccc3o2)C(=O)Cc2ccc(OC)cc2)c2cc(OCCCO)ccc2N1C(=O)c1ccc(-c2ccccc2)cc1 (stereo not given in full),0.378,0.459,-0.0601,-0.204,-0.4,-0.294,-0.529,-0.199 (inactive),0.182,0.251,-0.427,0.0801 (inactive),-0.709 (inactive),0.714 (inactive),0.238,1.53 (inactive),0.0689,-0.624,-1.09,-0.127
C=CCC(OC(C)=O)[C@@H]1[C@@H](N(Cc2cccc3ccccc23)C(=O)c2ccc(C)cc2)c2cc(OCCCO)ccc2N1C(=O)c1ccc2ccccc2c1 (stereo not given in full),-0.0181,0.0379,-0.152,0.409,0.145,-0.126,-0.163,-1.8 (inactive),0.137,0.0695,0.377,-0.844 (inactive),0.148 (inactive),-0.302 (inactive),1.19,0.649 (inactive),-0.0574,0.684,0.103,-0.0432
O=C(Nc1cc(Br)ccc1C(=O)NCc1cccc(O)c1)c1ccccc1,-0.0036,0.296,-0.0144,0.478,0.708,1.95,1.15,-1.07 (inactive),0.395,-0.318,1.45,1.06 (inactive),-2.4 (inactive),0.537 (inactive),2.5,2.81 (inactive),-0.0291,-0.0072,0.275,-0.0947
CC(C)NC(=O)[C@@]1(Cc2ccccc2I)c2ccccc2C(=O)N(Cc2ccccc2C(F)(F)F)[C@H]1c1ccc(CO)cc1,0.695,0.44,-0.0316,-0.0029,0.234,1.71,1.21,-2.61 (inactive),0.0674,0.533,1.53,-0.442 (inactive),-1.48 (inactive),-0.918 (inactive),2.84,0.125 (inactive),0.158,0.461,0.662,-0.0304
COCCCNC(=O)[C@]1(Cc2ccccc2CN=[N+]=[N-])N=C(c2ccc(OCCCO)cc2)O[C@@H]1c1ccccc1CN=[N+]=[N-],0.726,0.686,0.256,1.03,1.25,1.84,1.15,-1.35 (inactive),1.23,0.537,1.51,-0.353 (inactive),1.34 (inactive),31.6 (active),3.17,0.378 (inactive),0.419,0.342,0.697,0.332
